Data from ChEMBL document CHEMBL1157539, “Thousands of chemical starting points for antimalarial lead identification” (Nature, 2010).

system: Plasmodium falciparum; test: GSK_TCMDC: Inhibition of Plasmodium falciparum 3D7 in whole red blood cells, using parasite LDH activity as an index of growth. Test compounds present at 2uM; assay type: functional

| Compound | Inhibition [%] |
| --- | --- |
| COc1cc(C)nc2ccc(NC(=O)c3ccc(C(=O)Nc4ccc5nc(C)cc(OC)c5c4)cc3)cc12 | 96 |
| COc1ccc(C2C(C(=O)OC3CCCC3)=C(C)NC3=C2C(=O)CCC3)cc1Br (stereo unspecified) | 94 |
| Cc1cccc(C(=O)NCCCN2CCC(NC(=O)/C=C/c3ccc(Cl)c(Cl)c3)CC2)c1.O=C(O)C(F)(F)F | 98 |
| O=C(NCCc1cccc(F)c1)c1cc(Br)cc(N2CCN(c3ccncc3)CC2)c1.O=C(O)C(F)(F)F | 100 |
| O=C(Nc1ccc(-c2cccc(-c3nc4cc(C(F)(F)F)ccc4[nH]3)c2)cc1)c1ccoc1 | 96 |
| COc1ccc2c(NN=Cc3cccc(C)n3)ccnc2c1 | 96 |
| Cc1cc(CNC(=O)[C@H](CC2CCCCC2)Nc2ccc(C#N)c3ccccc23)c(C(F)(F)F)o1.O=C(O)C(F)(F)F | 87 |
| Cc1ccccc1C1CCN(C2CCC(NC(=O)/C=C/c3cc(F)cc(F)c3)CC2)CC1 (stereo unspecified) | 99 |
| Cc1cc(CN2C(=O)C(c3ccccc3)(c3ccccc3)N=C2N)c(C(F)(F)F)o1 | 97 |
| CS(=O)(=O)CCNCc1nc(-c2ccc3ncnc(Nc4ccc(OCc5ccccc5)c(Cl)c4)c3c2)cs1.Cl | 99 |
| CN(C(=O)Cc1ccc(Cl)c(Cl)c1)C1CCN(CCCCCNC(=O)/C=C/c2ccc(Cl)c(Cl)c2)CC1 | 84 |
| CCS(=O)(=O)c1ccc(OC)c(Nc2nccc(-c3c(-c4cccc(NC(=O)c5c(F)cccc5F)c4)nn4ncccc34)n2)c1 | 87 |
| COc1ccccc1N1CCN(CCCCNC(=O)c2ccc(NC(=O)c3cc(Cl)cc(Cl)c3)cc2)CC1 | 100 |
| Cc1cc(N[C@@H](CC(C)C)C(=O)NCCOc2ccccc2)nc(Nc2ccccc2)n1.O=C(O)C(F)(F)F | 93 |
| COc1cc(C)nc2ccc(NC(=O)Nc3ccccc3[N+](=O)[O-])cc12 | 100 |
| CNC(=O)c1cc(S(=O)(=O)N2CCN(c3ccccn3)CC2)cs1 | 99 |
| N#Cc1ccc2c(c1)CCN(CCCn1c(-c3ccc4ccccc4c3)nc3ccncc31)CC2 | 100 |
| CC(C)NC(=O)c1cccc(-c2ccc(OCCN3CCCC3c3cc4ccccc4[nH]3)cc2)c1 (stereo unspecified) | 100 |
| CN1CCN(c2ccnc3ccc(NC(=O)c4ccc(Cl)c(Cl)c4)cc23)CC1 | 100 |
| CC(C)CCC[C@@H]([C@@H](CC1CCCCC1)C(=O)N[C@@H](CCCCNC(=O)OCc1ccccc1)C(=O)Nc1nccs1)N(O)C=O | 98 |
| COCCNCc1cccc(C#Cc2cc3ncnc(Nc4ccc(OCc5cccc(F)c5)c(Cl)c4)c3s2)n1 | 99 |
| NC(=O)c1cccc(C(=O)Nc2cccc(-c3cccc(-c4nc5cc(C(F)(F)F)ccc5[nH]4)c3)c2)c1 | 100 |
| C[C@@H]([C@@H](CCCCc1ccccc1)C(=O)N[C@H](C(=O)Nc1cccnc1)C(C)(C)C)N(O)C=O | 98 |
| O=C(/C=C/c1ccc(Cl)c(Cl)c1)NCCCCCN1CCCN(C(=O)Nc2ccc([N+](=O)[O-])cc2)CC1 | 97 |
| Cc1ccc(NC(=O)c2ccc(CN3CCCN(Cc4cccc(O)c4)CC3)cc2)cc1C.O=C(O)C(F)(F)F | 98 |
| COc1ccc(C(=O)Nc2ccc(-c3nc4cc(C)ccc4[nH]3)cc2)cc1OC | 100 |

system: Plasmodium falciparum; test: GSK_TCMDC: Inhibition of Plasmodium falciparum Dd2 in whole red blood cells, using parasite LDH activity as an index of growth. Test compounds present at 2uM; assay type: functional

| Compound | Inhibition [%] |
| --- | --- |
| COc1ccc(/N=[N+](\[O-])c2ccccc2/[N+]([O-])=N/c2ccc(OC)cc2)cc1 | 29 |
| CCCCCCNC(=O)C1Cc2c([nH]c3ccc(C)cc23)C2(CCN(Cc3ccccc3)CC2)N1 (stereo unspecified) | 25 |
| COc1ccc2ncc(OC)c(CCN3CC[C@@H](NCc4ccc5c(n4)NC(=O)CS5)[C@H](O)C3)c2n1 | 99 |
| Cc1cccc2nc(-c3ccc(-c4ccc(NC(=O)c5cncn5C)cc4)s3)[nH]c12 | 30 |
| CN1CCN(c2ccnc3ccc(NC(=O)Nc4cccc5c(-c6ccncc6)cccc45)cc23)CC1 | 100 |
| COc1ccc(Nc2nccc(N3CCC(NC(=O)c4cccc(NC(C)=O)c4)C3)n2)cc1 (stereo unspecified) | 84 |
| Nn1c(=O)oc2ccc(Cl)cc2c1=O | 96 |
| CC(=O)Nc1ccc(CN(Cc2ccc(F)cc2)Cc2ccc3c(c2)OCO3)cc1 | 87 |
| NCCNc1ccnc2cc(Cl)ccc12 | 54 |
| Cc1ccc(C)c(NC(=O)Nc2ccc(C)c(-c3ccc(C(=O)Nc4ccncc4)cc3)c2)c1 | 59 |
| COc1ccc(Nc2ncc3c(-c4cccc(NC(=O)Cc5cccc(F)c5)c4)c[nH]c3n2)cc1OC | 68 |
| Cc1ccc(NC(=O)NC2CCN(c3ccnc4cc(Cl)ccc34)CC2)cc1.O=C(O)C(F)(F)F | 47 |
| CC(C)C[C@H](NC(=O)c1cc2ccccc2s1)C(=O)N[C@H]1CCN(Cc2ccc(I)c(OC3CCN(C)C3)c2)C1.O=C(O)C(F)(F)F (stereo partly specified) | 95 |
| COc1cc(F)c2ncc(Cl)c(CCN3CCC(NCc4ccc5c(n4)NC(=O)CS5)CC3)c2c1.Cl | 41 |
| COc1cc(C)nc2ccc(NC(=O)c3ccc(C(=O)Nc4ccc5nc(C)cc(OC)c5c4)cc3)cc12 | 72 |
| COc1ccc(C2C(C(=O)OC3CCCC3)=C(C)NC3=C2C(=O)CCC3)cc1Br (stereo unspecified) | 77 |
| Cc1cccc(C(=O)NCCCN2CCC(NC(=O)/C=C/c3ccc(Cl)c(Cl)c3)CC2)c1.O=C(O)C(F)(F)F | 23 |
| O=C(NCCc1cccc(F)c1)c1cc(Br)cc(N2CCN(c3ccncc3)CC2)c1.O=C(O)C(F)(F)F | 86 |
| O=C(Nc1ccc(-c2cccc(-c3nc4cc(C(F)(F)F)ccc4[nH]3)c2)cc1)c1ccoc1 | 13 |
| COc1ccc2c(NN=Cc3cccc(C)n3)ccnc2c1 | 51 |

| Compound | Inhibition [%] |
| --- | --- |
| Cc1cc(CNC(=O)[C@H](CC2CCCCC2)Nc2ccc(C#N)c3ccccc23)c(C(F)(F)F)o1.O=C(O)C(F)(F)F | 55 |
| Cc1ccccc1C1CCN(C2CCC(NC(=O)/C=C/c3cc(F)cc(F)c3)CC2)CC1 (stereo unspecified) | 33 |
| Cc1cc(CN2C(=O)C(c3ccccc3)(c3ccccc3)N=C2N)c(C(F)(F)F)o1 | 84 |
| CS(=O)(=O)CCNCc1nc(-c2ccc3ncnc(Nc4ccc(OCc5ccccc5)c(Cl)c4)c3c2)cs1.Cl | 55 |
| CN(C(=O)Cc1ccc(Cl)c(Cl)c1)C1CCN(CCCCCNC(=O)/C=C/c2ccc(Cl)c(Cl)c2)CC1 | 13 |
| CCS(=O)(=O)c1ccc(OC)c(Nc2nccc(-c3c(-c4cccc(NC(=O)c5c(F)cccc5F)c4)nn4ncccc34)n2)c1 | 88 |
| COc1ccccc1N1CCN(CCCCNC(=O)c2ccc(NC(=O)c3cc(Cl)cc(Cl)c3)cc2)CC1 | 75 |
| Cc1cc(N[C@@H](CC(C)C)C(=O)NCCOc2ccccc2)nc(Nc2ccccc2)n1.O=C(O)C(F)(F)F | 9 |
| COc1cc(C)nc2ccc(NC(=O)Nc3ccccc3[N+](=O)[O-])cc12 | 58 |
| CNC(=O)c1cc(S(=O)(=O)N2CCN(c3ccccn3)CC2)cs1 | 100 |
| N#Cc1ccc2c(c1)CCN(CCCn1c(-c3ccc4ccccc4c3)nc3ccncc31)CC2 | 97 |
| CC(C)NC(=O)c1cccc(-c2ccc(OCCN3CCCC3c3cc4ccccc4[nH]3)cc2)c1 (stereo unspecified) | 34 |
| CN1CCN(c2ccnc3ccc(NC(=O)c4ccc(Cl)c(Cl)c4)cc23)CC1 | 64 |
| CC(C)CCC[C@@H]([C@@H](CC1CCCCC1)C(=O)N[C@@H](CCCCNC(=O)OCc1ccccc1)C(=O)Nc1nccs1)N(O)C=O | 90 |
| COCCNCc1cccc(C#Cc2cc3ncnc(Nc4ccc(OCc5cccc(F)c5)c(Cl)c4)c3s2)n1 | 52 |
| NC(=O)c1cccc(C(=O)Nc2cccc(-c3cccc(-c4nc5cc(C(F)(F)F)ccc5[nH]4)c3)c2)c1 | 85 |
| C[C@@H]([C@@H](CCCCc1ccccc1)C(=O)N[C@H](C(=O)Nc1cccnc1)C(C)(C)C)N(O)C=O | 98 |
| O=C(/C=C/c1ccc(Cl)c(Cl)c1)NCCCCCN1CCCN(C(=O)Nc2ccc([N+](=O)[O-])cc2)CC1 | 28 |
| Cc1ccc(NC(=O)c2ccc(CN3CCCN(Cc4cccc(O)c4)CC3)cc2)cc1C.O=C(O)C(F)(F)F | 25 |
| COc1ccc(C(=O)Nc2ccc(-c3nc4cc(C)ccc4[nH]3)cc2)cc1OC | 38 |
